Shown are actives, neighbours in structure and some others; about 2.9% of the full set was active somewhere.
LYPLA2 counter: LYPLA2 inhibitors, primary screen, counter-screen for PME1 inhibitor project, biochemical, fluorescence polarization, FP-Rh probe ABPP. Acyl-protein thioesterase 2 (Homo sapiens), O95372. recombinant LYPLA2. inhibition, % at 5.9 µM. 320,000 compounds, 0.38% hits. AID 2177, 2009;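 active = inhibition above the screen-wide mean plus 3 SD, limit set per campaign, cut at about 26% in these data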;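 also: 0% = LYPLA2 with DMSO and 100% = wells lacking LYPLA2 enzyme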
PAFAH1B2 FP inh: PAFAH1B2 enzyme inhibitors, primary screen, biochemical, fluorescence polarization, human; recombinant PAFAH1B2, FP-rhodamine activity probe; inhibition, % at 3.39 µM; 340,000 compounds, 1.2% hits; AID 492953, 2010;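 active = inhibition above the mean of all tested compounds plus 3 SD, cut at about 24% in these data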;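 also: 0% = enzyme with DMSO and 100% = wells lacking PAFAH1B2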
Target sequence (P68402 whole entry, looked up): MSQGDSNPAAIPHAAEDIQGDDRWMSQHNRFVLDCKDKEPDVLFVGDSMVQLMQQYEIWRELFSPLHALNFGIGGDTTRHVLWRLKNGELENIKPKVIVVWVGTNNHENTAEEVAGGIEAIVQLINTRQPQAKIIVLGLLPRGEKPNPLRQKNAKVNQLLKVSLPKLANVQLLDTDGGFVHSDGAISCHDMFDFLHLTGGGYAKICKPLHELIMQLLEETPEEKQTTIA
pPAFAH FP inh: pPAFAH enzyme inhibitors, primary screen, biochemical, fluorescence polarization, human. Platelet-activating factor acetylhydrolase (Homo sapiens), Q13093. 330,000 compounds, 1.5% hits. recombinant pPAFAH, FP-rhodamine probe fluorescence polarization. inhibition, % at 3.39 µM;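 active = inhibition above the mean inhibition across the screen plus 3 SD, cut at about 25% in these data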;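 also: inhibitors block binding of the rhodamine activity-based probe so polarization drops; 0% = enzyme with DMSO and 100% = wells lacking pPAFAH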
PAFAH1B3 inh: PAFAH1B3 enzyme inhibitors, primary screen, biochemical, fluorescence polarization, human; AID 492972, 2010; 340,000 compounds, 0.28% hits; inhibition, % at 3.39 µM; recombinant PAFAH1B3, FP-rhodamine probe;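 active = inhibition above the screen-wide average of all tested compounds plus 3 SD, cut at about 25% in these data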;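 also: 0% = enzyme with DMSO only and 100% = wells lacking PAFAH1B3 protein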
Target sequence (Q15102 whole entry, looked up): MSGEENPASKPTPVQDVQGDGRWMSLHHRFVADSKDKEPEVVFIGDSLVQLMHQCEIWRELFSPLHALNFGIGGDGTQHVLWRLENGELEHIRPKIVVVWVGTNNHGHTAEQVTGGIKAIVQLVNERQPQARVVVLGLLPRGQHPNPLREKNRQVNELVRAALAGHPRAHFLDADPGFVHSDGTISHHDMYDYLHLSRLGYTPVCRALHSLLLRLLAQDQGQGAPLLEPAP
PAFAH2 FP inh: PAFAH2 enzyme inhibitors, primary screen, biochemical, fluorescence polarization, human; Platelet-activating factor acetylhydrolase 2, cytoplasmic (Homo sapiens), Q99487; recombinant PAFAH2, FP-rhodamine activity probe; inhibition, % at 3.39 µM; 340,000 compounds, 0.99% hits; AID 492956, 2010;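 active = inhibition above the mean over all tested compounds plus 3 SD, cut at about 30% in these data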;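 also: inhibitors block probe labeling of enzyme so polarization drops; 0% = enzyme with DMSO and 100% = wells lacking PAFAH2 protein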
LYPLA1 inh: LYPLA1 inhibitors, primary screen, counter-screen for PME1 inhibitor project, biochemical, fluorescence polarization, FP-Rh probe ABPP | Acyl-protein thioesterase 1 (Homo sapiens), O75608 | inhibition, % at 5.9 µM | AID 2174, 2009 | recombinant LYPLA1 | 320,000 compounds, 0.16% hits;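 active = inhibition above the mean of all tested compounds plus 3 SD, set per campaign, cut at about 14% in these data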;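 also: inhibitors block serine hydrolase probe labeling of LYPLA1 so polarization falls; 0% = enzyme with DMSO and 100% = wells lacking LYPLA1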
Target sequence (O75608 whole entry, looked up): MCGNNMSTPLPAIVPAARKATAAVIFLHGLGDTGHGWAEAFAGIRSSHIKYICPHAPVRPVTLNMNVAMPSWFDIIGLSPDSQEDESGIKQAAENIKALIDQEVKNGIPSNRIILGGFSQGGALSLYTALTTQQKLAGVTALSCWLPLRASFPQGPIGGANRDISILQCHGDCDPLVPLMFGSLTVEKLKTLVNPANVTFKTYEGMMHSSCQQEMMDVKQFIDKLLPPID
LYPLA2 conf: LYPLA2 inhibitors, retest, confirmation, counter-screen for PME1 inhibitor project, biochemical, fluorescence polarization, FP-Rh probe ABPP; AID 2232, 2010; 1,100 compounds, 72% hits; shares compounds with LYPLA2 counter; recombinant LYPLA2; inhibition, % at 5.9 µM;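 active = mean inhibition across replicates above the hit cutoff set in the primary screen, cut at about 26% in these data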;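 also: blocked labeling of the enzyme by serine hydrolase FP-Rh probe lowers polarization; 0% = enzyme with DMSO and 100% = wells lacking LYPLA2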
LYPLA2 gel ABPP: LYPLA2 inhibitors in proteome, late-stage follow-up, gel-based competitive ABPP, fluorescence, assay provider; shares compounds with LYPLA2 counter; rhLYPLA2 in mouse brain proteome, gel ABPP FP-Rh; inhibition, % at 20 µM; 150 compounds, 30% hits; AID 652029, 2013;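 active = inhibition of LYPLA2 enzyme probe labeling above about 50%, limit read from the data; inactive = inhibition below that limit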;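 also: loss of FP-Rh probe labeling of the LYPLA2 gel band measured as band density; 0% = DMSO only control band and 100% = blank gel background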
* = called active by the depositor; / = no result given.

SMILES | LYPLA2 counter | PAFAH1B2 FP inh | pPAFAH FP inh | PAFAH1B3 inh | PAFAH2 FP inh | LYPLA1 inh | LYPLA2 conf | others
O=C(O)c1cccc(NC(=S)NC(=O)c2cccc(OCc3ccccc3)c2)c1 | 31* | 4 | 3 | 9 | 1 | 2 | 29*
Cc1cc(C)cc(-n2c(C)cc(C=C(C#N)C#N)c2C)c1 | 0 | -3 | 5 | 0 | -3 | -3 | /
O=C1NC(c2ccccc2)=N/C1=C/c1ccco1 | -4 | 0 | 12 | 5 | -1 | -3 | /
O=C(Cc1ccc(-n2c(=O)[nH]c3ccsc3c2=O)cc1)N1CCN(c2ccc(Cl)cc2)CC1 | 31* | 8 | 0 | 0 | -2 | 2 | 29*
COc1ccc(C(=O)NC(=S)NCc2cccnc2)cc1[N+](=O)[O-] | 35* | -2 | -3 | 1 | 1 | 12 | 24
O=C(C[n+]1ccc2ccccc2c1)c1cccc2ccccc12 | 5 | -4 | 5 | 2 | 3 | 2 | /
CCCCc1cc(=O)oc2cc(OCC(=O)Nc3cccnc3)c(Cl)cc12 | 28* | 1 | 3 | 8 | -6 | 3 | 14
CCn1c(=O)cc(OCC(=O)N2CCN(c3cccc(C(F)(F)F)c3)CC2)c2ccccc21 | 51* | -1 | 9 | -3 | -9 | 7 | 47*
CCOC(=O)C(Cc1ccccc1)c1ccnc2ncnn12 (stereo unspecified) | 35* | 12 | 0 | -2 | 8 | 4 | 10
Cc1ncc([N+](=O)[O-])n1CC(=O)NC1CCCCCC1 | 28* | -3 | 3 | 5 | 7 | -4 | 33*
O=C(c1cccc(Br)c1)N1CCN(c2cnn(-c3ccccc3)c(=O)c2Cl)CC1 | 28* | 4 | 0 | 5 | 10 | 6 | 15
Fc1ccc(NC(=S)NN2CCOCC2)cc1Cl | -1 | -2 | -4 | 12 | -2 | -4 | /
O=[N+]([O-])c1ccccc1NCCNS(=O)(=O)c1ccc(Cl)cc1 | 4 | 7 | 1 | 6 | 9 | -2 | /
N#Cc1cnn(-c2ccc(F)cc2)c1N | -2 | 6 | 4 | 7 | 11 | -1 | /
Cc1ccc(S(=O)(=O)CCC(=O)N2CCN(c3ccccc3F)CC2)cc1 | 4 | 6 | 4 | 1 | 0 | 5 | /
O=C(c1ccc(-c2ccccc2)cc1)N1CCN(C(=O)c2ccco2)CC1 | 6 | 4 | 8 | 8 | 3 | 2 | /
NC(=O)C1(N2CCCCC2)CCN(C(=O)CSc2nc3ccccc3s2)CC1 | 32* | -5 | 5 | -2 | -4 | 4 | 31*
Cc1cccc(N2CCN(C(=O)C3CC(=O)N(c4ccc5c(c4)OCCO5)C3)CC2C)c1 (stereo unspecified) | -9 | 4 | -2 | 5 | -3 | 2 | /
CC(=O)c1ccc(N2CCN(c3ccc(C(F)(F)F)cn3)CC2)cc1 | 46* | 2 | 10 | 7 | -1 | 1 | 42*
Cc1c(NC(=O)C(C)N2C(=O)c3ccccc3C2=O)c(=O)n(-c2ccccc2)n1C (stereo unspecified) | -3 | 0 | 3 | 6 | 4 | -2 | /
C[C@@H](O)Cc1cn(CC(=O)NCCCCCCCCCCC(=O)N2CCNCC2)nn1 | 7 | 4 | 8 | 0 | -8 | 1 | /
C/C(C=NNC(=O)Cn1nnc(N)n1)=C\c1ccc(C(C)C)cc1 | / | / | / | / | / | / | / | LYPLA2 gel ABPP=69*
COc1cc(NC(=O)CSc2nc3ccccc3cc2C)c(C(=O)O)cc1OC | 6 | 12 | 12 | 5 | 4 | 3 | /
CCOC(=O)N1CCN(C(=O)c2ccc3nc(N4CCCCC4)sc3c2)CC1 | 5 | 0 | 4 | 2 | -6 | -3 | /
O=C(Nc1ccccc1Oc1cccnc1)C1CCCN(Cc2cccc(Cl)c2)C1 (stereo unspecified) | 1 | 1 | -1 | -3 | -2 | -2 | /
SMILES | LYPLA2 counter | PAFAH1B2 FP inh | pPAFAH FP inh | PAFAH1B3 inh | PAFAH2 FP inh | LYPLA1 inh | LYPLA2 conf | others
COc1ccc(C(=O)ON=C2CCN(c3ccc([N+](=O)[O-])cc3)CC2)cc1 | 35* | 7 | 5 | 3 | 89* | 8 | 39*
Cc1ccccc1-c1nc2cc(Cl)ccc2c(=O)o1 | 1 | 0 | -4 | -5 | 16 | 3 | /
Cc1ccc(C(=O)N2CC(=O)Nc3ccc(F)cc3C2c2ccc(F)cc2)cc1[N+](=O)[O-] (stereo unspecified) | 34* | 2 | 2 | 3 | -1 | -2 | 30*
O=C(C1CCC(=O)N1Cc1ccccc1Cl)N1CCN(c2cccc(Cl)c2)CC1 (stereo unspecified) | 34* | 0 | -3 | 5 | 4 | 6 | 32*
Cc1cccc(NC(=O)CCNS(=O)(=O)c2cccc3nonc23)c1 | -3 | 4 | 2 | 0 | 0 | 2 | /
COc1ccc([C@H]2CC(=O)C=C(c3ccc(F)cc3OCc3ccccc3)C2)cc1OC | 27* | -6 | 3 | 8 | 2 | 2 | -4
CC1CCCCN1C(=O)c1cc(S(=O)(=O)N2CCCCC2)c[nH]1 (stereo unspecified) | -7 | -1 | 5 | 6 | 4 | 0 | /
O=C(C1CCC(CNS(=O)(=O)c2cccs2)CC1)N1CCN(c2ccc(Cl)cc2)CC1 (stereo unspecified) | 36* | -3 | 8 | 0 | 3 | 1 | 34*
CCN(CC)S(=O)(=O)c1ccc(N2CCOCC2)c(NC(=O)CNCCc2ccccc2)c1 | 53* | -2 | 6 | -5 | 0 | 0 | 58* | LYPLA2 gel ABPP=16
CC(C)(C)c1ccc(Cn2nnc3c(=O)[nH]c(C4CCN(C(=O)Cc5cccs5)CC4)nc32)cc1 | 27* | 0 | 6 | -1 | -4 | -2 | -3
COc1cc(=O)n(C)c2ccccc12 | -2 | 1 | -3 | 6 | 6 | 0 | /
COC(=O)c1c(NC(=O)CN2CCN(c3ncccn3)CC2)sc(C(N)=O)c1C | 31* | -1 | 14 | 1 | -5 | 1 | 0
O=C(Cc1ccc(Cl)cc1)N/N=C/c1ccccc1 | 1 | 2 | 3 | -8 | -1 | -6 | /

Bioassay records from PubChem BioAssay.
